Rows were chosen to be rich in hits. Some 0.85% of all compounds tested hit in one or more screens of this group.
BCR signal inh: blocks chronic active B-cell receptor signaling | AID 493014 | Potency, µM (top dose mostly 46.1 µM), inactives show at the top dose activity change, negative = inhibition, actives largely listed as inhibitors | ABC-DLBCL IkBa-CBG/CBR reporter, luminescence ratio, 4 h | actives 0.05% (n = 340,000); active = well fitted inhibition curve with a large enough effect in the signal ratio, with a control signal flat, not every such curve was filed as active; inconclusive = small, poorly fitted or top-dose-only effect, or effect the other way, or a change in a side signal; the % refers to the signal ratio;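 also: potency is read from the fitted curve at half-maximal effect; plate controls were basal doxycycline-induced cells for no effect and cells given 10 µM MG132 for full effect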
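Doxycycline induced both beetle luciferases in TMD8 lymphoma cells; IKK-driven degradation limits the IkappaBalpha-fused green signal, while red luminescence normalises for cell number and nonspecific effects. Compounds tested up to 46 uM, 4 hrs.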
Six1-Eya2 inh: inhibitors of human Six1/Eya2 interaction. activity change, % (no concentration beside the values). actives 0.56% (n = 360,000). AID 651725. AlphaScreen GST-Six1/His-Eya2 binding, biochemical; active compounds read low. Q15475+O00167; also: % is scaled to controls: 0 for no effect and ±100 for the full control effect
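Homogeneous AlphaScreen proximity assay pairing GST-Six1 with His-tagged Eya2 (added as 5X mix: 250 nM and 500 nM) in 50 mM Tris pH 8.0, 300 mM NaCl, 1 mM TCEP. Glutathione donor and nickel acceptor beads; 1 h, 37 °C, dark.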
CtBP-E1A blk: blocks the CtBP interaction with E1A; AlphaScreen GST-E1A/His-CtBP binding, 1536-well; active compounds read low; activity change, % (test concentration not listed); actives 0.49% (n = 340,000); AID 651724; also: % is scaled to controls: 0 for no effect and ±100 for the full control effect
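Homogeneous bead-based format: GST-tagged E1A captured on glutathione donor beads, His-tagged CtBP on nickel acceptor beads; compounds precede bead addition by 2 h at 37 °C.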
TSHR antag: blocks TSH signaling through the human TSH receptor; activity change, negative = inhibition, % at 11.5 µM; P16473; actives 0.2% (n = 330,000); TSHR-expressing cells, TSH-stimulated cAMP HTRF, 2 h; active compounds read low;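 active = activity change below a set negative limit, meaning inhibition stronger than a set level, cut at about -70% in these data; inconclusive = activity change between two set negative limits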; also: % is scaled to controls: 0 for no effect and ±100 for the full control effect
Target sequence (P16473 whole entry, looked up): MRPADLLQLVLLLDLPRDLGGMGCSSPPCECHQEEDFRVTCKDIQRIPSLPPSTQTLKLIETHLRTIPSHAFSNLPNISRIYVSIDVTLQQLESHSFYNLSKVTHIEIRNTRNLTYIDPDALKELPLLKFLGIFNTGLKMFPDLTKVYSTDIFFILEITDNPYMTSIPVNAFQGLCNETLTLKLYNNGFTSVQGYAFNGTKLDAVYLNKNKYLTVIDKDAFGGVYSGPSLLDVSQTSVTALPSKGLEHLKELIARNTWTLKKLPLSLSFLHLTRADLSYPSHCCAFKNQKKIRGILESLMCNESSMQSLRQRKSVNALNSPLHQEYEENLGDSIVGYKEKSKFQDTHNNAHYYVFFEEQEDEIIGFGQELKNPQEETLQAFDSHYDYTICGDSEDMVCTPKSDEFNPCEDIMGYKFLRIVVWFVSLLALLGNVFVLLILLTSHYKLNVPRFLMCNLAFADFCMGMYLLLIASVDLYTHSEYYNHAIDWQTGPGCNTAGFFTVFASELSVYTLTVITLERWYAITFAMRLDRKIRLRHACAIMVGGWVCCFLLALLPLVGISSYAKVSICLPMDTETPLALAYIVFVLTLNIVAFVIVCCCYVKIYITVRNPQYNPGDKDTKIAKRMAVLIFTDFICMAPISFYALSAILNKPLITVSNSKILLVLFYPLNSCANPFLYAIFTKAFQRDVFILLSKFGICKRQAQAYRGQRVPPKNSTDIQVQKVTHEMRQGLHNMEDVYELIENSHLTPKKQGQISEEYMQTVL
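TSHR-expressing cells were treated with compounds, then stimulated with TSH at EC80 (4nM final) for 2 hours at 37 deg C. Cellular cAMP was measured by HTRF competition between lysate cAMP and cAMP-d2 for a cryptate-labelled anti-cAMP antibody.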
S-ASM inh: inhibitors of human secretory acid sphingomyelinase; P17405; actives 0.006% (n = 340,000); placental ASM, HMU-PC fluorogenic substrate, 60 min; Potency, µM (series often up to 57.5 µM), for the others: at the top dose activity change, negative = inhibition, usual class: inhibitors; active = well fitted inhibition curve with a large enough effect; inconclusive = small, poorly fitted or top-dose-only effect; inactive = no such curve, though single readings can be large or run the other way; also: potency is read from the fitted curve at half-maximal effect
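Human placenta-derived ASM enzyme was preincubated with compound for 10 minutes at room temperature, then given fluorogenic substrate HMU-PC0 (9 uM final) for 60 minutes at 37 °C; a pH 10 stop preceded fluorescence reading at Ex 386/Em 447 nm.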
Active calls of the source: *; ? = inconclusive; . = not tested or not shown. Rule as the data show it, unless noted: active = activity change below about -65%; inconclusive = mostly about -30% to -63%; inactive = weaker than that.

SMILES	BCR signal inh	Six1-Eya2 inh	CtBP-E1A blk	TSHR antag	S-ASM inh
CCOc1ccc(Nc2cc3n(c(=O)n2)CCc2cc(OC)c(OC)cc2-3)cc1	?	-84*	-5	-4	-4%
CCC(C)NC(=O)CSc1nnc(-c2ccc(C)cc2)c(-c2ccc(C)cc2)n1 (stereo not drawn)	10%	.	.	.	.
NC(c1csc(Nc2cnccn2)n1)C1CCCCC1 (stereo not drawn)	.	-26	-70*	.	.
COc1ccc(OC)c(NC(=O)c2nc(S(=O)(=O)Cc3ccccc3)ncc2Cl)c1	?	11	3	-93*	-4%
CCOC(=O)C1CCC(CN(Cc2ccc(Cl)cc2)S(=O)(=O)c2cc(Cl)cc(Cl)c2)CC1 (stereo not drawn)	1%	.	.	.	.
Oc1c(CN2CCN(c3ccccn3)CC2)cc(Cl)c2cccnc12	?	-90*	-97*	2	-1%
COc1ccc(OCC(=O)Nc2ccc3c(c2)N(C)C(=O)c2ccccc2S3)cc1	1%	.	.	.	.
CCN(C(=O)COC(=O)/C=C/c1cnc2ccccc2n1)c1ccccc1	?	0	-25	-3	-1%
CS(=O)(=O)c1ccc(C(=O)OCC(=O)NC23CC4CC(CC(C4)C2)C3)cc1[N+](=O)[O-]	7%	11	-6	-76*	.
COc1ccc(CNC(=O)Cc2c(C(=O)O)c(C)cn2C)cc1	3%	.	.	.	.
CCCCNC(=O)C(CC)Sc1nnc(-c2ccc(F)cc2)c(-c2ccc(F)cc2)n1 (stereo not drawn)	1%	.	.	.	.
Cc1ccc(S(=O)(=O)Nc2cc(Cl)c(O)c3ncccc23)cc1	-11%	-90*	-89*	-8	-1%
Cc1cc(=O)[nH]c(N/N=C/c2ccc(-c3ccc([N+](=O)[O-])cc3)o2)n1	7%	-71*	-74*	-1	-2%
COC1=C(Nc2ccccc2)C(=O)c2ccccc2C1=O	-1%	-83*	-67*	17	-9%
CCOC(=O)N/N=C/c1ccc(N(CC)CC)cc1O	?	-13	-5	-9	32%
CCOc1ccc(Nc2cc(C)nc(-n3nc(C)cc3C)n2)cc1	?	-68*	-79*	10	-9%
CCCNC(=O)c1ccc2c(=O)c(O)c(-c3ccsc3)[nH]c2c1	?	?	-76*	-7	60%
COc1ccc(S(=O)(=O)NCC(c2ccco2)N2CCN(c3ccccc3F)CC2)cc1C (stereo not drawn)	0%	.	.	.	.
CCN1C(=NCc2cc(OC)c(OC)c(OC)c2)N[C@@H](c2cccc(F)c2)C(C(=O)OC)=C1C	24%	.	.	8	.
O=c1c2ccccc2nc2c3ccccc3c(NCCN3CCOCC3)nn12	11%	.	.	10	.
COc1ccc(OC)c(NC(=O)CN2C(=O)COc3ccc(S(=O)(=O)NC4CCCC4)cc32)c1	11%	.	.	.	.
Cc1nnc(NC(=O)CSCc2cc(=O)c3ccccc3[nH]2)s1	2%	.	.	-10	.
CCn1c(C)nc2cc(-c3nnc(-c4c(-c5ccccc5)noc4C)o3)ccc21	?	-4	-3	-8	-8%
Cc1ccc(CSc2nnc3[nH]c(=O)cc(-c4ccccc4)n23)cc1	7%	.	.	.	.
Cc1cccc(Cn2c(=O)n(-c3ccc(CC(=O)NCc4ccco4)cc3)c(=O)c3sccc32)c1	5µM*	-9	-13	38	-4%
SMILES	BCR signal inh	Six1-Eya2 inh	CtBP-E1A blk	TSHR antag	S-ASM inh
CC(=O)NC(C)c1cc(Cl)c2cccnc2c1O (stereo not drawn)	-17%	.	.	-14	0%
COc1cc(OC)c2c(c1C(CCN1CCOCC1)c1ccc(N(C)C)cc1)OC(=O)CC2c1ccc(N(C)C)cc1 (stereo not drawn)	-4%	-80*	?	2	-3%
O=C(NN=Cc1cc([N+](=O)[O-])ccc1O)c1cccc2ccccc12	.	-92*	-3	.	-7%
CCCCCCNc1cc2n(c(=O)n1)CCc1cc(OC)c(OC)cc1-2	-6%	-71*	-81*	-6	44%
O=C(N/N=C/c1cc(Br)ccc1O)c1ccccc1Cl	?	-88*	-79*	1	-6%
CC(=O)O[C@]1(C(C)=O)CC[C@H]2[C@@H]3C=C(C)C4=CC(=O)CC[C@@H]4[C@H]3CC[C@@]21C	-7%	-4	1	-9	5%
CCn1c(=S)sc2c(=O)n(CC(=O)Nc3ccccc3C(F)(F)F)c(C)nc21	0%	-5	.	-127*	11%
COc1cc(NC(=O)C(CCSC)NS(=O)(=O)c2ccc3c(c2)oc(=O)n3C)cc(OC)c1 (stereo not drawn)	-24%	.	.	.	.
Nc1nc(SCC(=O)Nc2cc(Cl)ccc2Cl)n[nH]1	-3%	5	-5	-24	0%
Nc1[nH]n(-c2ccccc2)c(=O)c1N=Nc1ccc2c(c1)OCCO2	?	-69*	0	-12	-3%
CCN(CC)C(=O)Cn1c(=O)n(-c2ccc(Cl)c(Cl)c2)c(=O)c2c(C)c(C(=O)N(CC)CC)sc21	8%	.	.	.	.
COc1cc(C2C(=O)N(C3CCCCC3)CC(=O)N2CCC2=CCCCC2)ccc1OC(C)C (stereo not drawn)	-5%	.	.	.	.
c1ccc(-c2nnc(-c3ccccn3)nn2)nc1	.	-79*	-91*	.	-1%
CCCN1CCN(CCCNC(=O)Cn2nc(C)n3c(cc4cc(OC)ccc43)c2=O)CC1	6%	1	.	-88*	3%
Cc1cccc(C2C=C(c3ccc(C)c(C)c3)Nc3nnnn32)c1 (stereo not drawn)	-10%	.	.	.	.
CC(=O)Nc1nc2ccc(-c3nc4ccccc4o3)cc2s1	15µM*	2	-1	-39	170%
O=C(CSc1ccccn1)Nc1cccc2ccccc12	12%	3	-3	-116*	2%
CC1CCCCN1S(=O)(=O)c1cc2c3c(c1)CC(=O)N3CCC2 (stereo not drawn)	2%	.	.	.	.
Cc1cc(C)n(C(=O)/C(C#N)=N/Nc2cc(Cl)cc(Cl)c2)n1	23%	-4	.	-82*	-10%
O=c1cc[nH]c2c1ccc1c(=O)cc[nH]c12	5%	-75*	-86*	-10	29%
CCOC(=O)c1c(S(=O)(=O)N2CCC(C(=O)Nc3ncccc3C)CC2)c(C)n(C)c1C	10%	.	.	.	.
Cc1ccccc1NS(=O)(=O)c1ccc2[nH]cc(C(=O)N3CCCC3)c(=O)c2c1	0%	.	.	.	.
Cc1ccc(-c2csc(NC(=O)c3ccccc3F)c2C(=O)O)cc1	?	-70*	.	-2	3%
COc1ccc(S(=O)(=O)NCCc2csc3nc(-c4ccc(OC)c(OC)c4)nn23)cc1C	-6%	.	.	.	.
CCCN(CCC)S(=O)(=O)c1ccc2c(c1)N(CC(=O)NC(C)c1ccccc1)C(=O)CS2 (stereo not drawn)	6%	.	.	.	.
O=C(CNC(=O)c1cccnc1)N/N=C/c1ccc(O)cc1O	?	-72*	-86*	-2	18%
Cc1c(C(=O)Nc2ccccc2F)sc2ncnc(N(C)C3CCCCC3)c12	20%	.	.	.	.
CCCCNC(=O)C1CCC(CNS(=O)(=O)c2ccc(Cl)cc2)CC1 (stereo not drawn)	-1%	.	.	.	.
COc1ccccc1NC(=O)c1cc2c(CO)cnc(C)c2oc1=Nc1cc(OC)c(OC)c(OC)c1	5%	3	0	-4	0%
COC(=O)c1cnn(-c2ccc(C(=O)Nc3cccc(C(C)=O)c3)cc2)c1N	?	.	.	-16	.

Source: PubChem (National Center for Advancing Translational Sciences (NCATS))
